# Results published in the supplement of paper PMC6555819.
# Test system: PPARg:RXRa 270nM:90nM, anti-RXR (NR concentration 270 nM, RXRa partner concentration 90 nM)
# Assay: PBM binding z-score (relative to random genomic background probes); higher = stronger binding; sequences stand for … in GC…GCGATTGACAGCGTAGAATGAAGG
# Method in brief: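 Custom Agilent 4×180K protein-binding microarrays carried double-stranded probes, each with a 34-nt variable region. These regions held direct-repeat seeds, single-nucleotide variants, half-site ablations and random human genomic background sequences. Ligand-free nuclear receptor dimers were incubated on the arrays for 1 h, antibodies against each partner (one per run) detected binding, and scanned fluorescence was regression-normalized. Binding z-scores take the random background probes as reference.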
row,Sequence,PBM binding z-score
1,TCTATTTGTTGAAGGGCAACCGACGAGTCCGTTT,2.21
2,AGAACGAGGGCTCGCTGAGTTGATAGCAGAGTAG,-0.824
3,GATACAGGGTAAAGGCCAGAGTACGCGTATTGAT,5.45
4,CCGACTGGGCCAAGGTCATTGATCAGTCAAAGCA,3
5,CTTCAAAGTTCAACTAAGGTAACGTAAAGCACGC,4.03
6,GCTATCAGTTGAAAGGGCAACCGAATGATTCTCG,2.77
7,ATCTCTAGGTAAAAGTTCCGTGAATCCCGAGGAT,4.22
8,TCGAGTAGGTTGGTCGGGGCATTCAGCCAACATA,0.116
9,AGAATGATGTTACCAAAGATCAGGGAAACGCTTG,0.26
10,CCTACTGGGCCAAACAGGTCATTGATGCCGATAA,2.18
11,CCTACTTGGCCATCAGGTCATTGATATCAACGTT,1.36
12,CCTTACGGGTCAAGGTTAAAGCACGGGTGGTACG,5.34
13,TCTAGATGGTCACGGAGGTCACACACGACGGGTA,4.36
14,CAAACTAGGGCAAGAGGTCAAAGTCCGCTTCCCG,6.92
15,TCTTGTAGATCAGCAGGTTAAGAAAGCTGGCCAA,1.3
16,ATCGGAAGGTCGAAGGTGAGTATACCCACCCGAA,3.84
17,CCTTACGGGTCACGAGGATATAGCACGACGAGCG,6.23
18,TCTTGTAGATCAACAGGAGGTTAGGAAAGATCGA,1.06
19,CCTTACGGGTCACTGACGGGTTATAGCATTTGGA,4.28
20,TCTGATAGGTCAACGATGGTCAGCTAATCTGCTA,4.48

row,Sequence,PBM binding z-score
1,CAAACTAGGTCACAGAGGTCATAGTCCGTGCGTA,8
2,TCTATTAGTTGAAGGGCAAACGACGAGTCCGTTT,2.43
3,ATATGTAGGTTATCGGGTCGTTCAGTTTGCGCAT,4.95
4,CCGACTGGGGCATACGGTTACCATAAGCCAGCCC,1.77
5,ACTCGGAGGACAAAGATCAGAGCTACGCCAGTGA,2.24
6,AGAATGAGGTTATACGTCGATCAGGGAAGAAAGT,2.99
7,AGAATGAGGTTAAGCTCAGGGAAACAGAATACAT,2.58
8,CGTCCAAGGTCATAGGAGGTCAGAGAAGACAGAT,6.19
9,CGTCAAAGTTCAATTAAGGTAACGTAAAGCACGC,4.67
10,CTCGAAAGGTCGTACTCAGGTGAGTATACCAAAC,3.85
11,CTCGAAAGGTCGATTGAGGTGAGTATACGGATAA,2.47
12,CTCGAAAGGTCGTGCTCAGGTGCGTATACCAAAC,3.16
13,ATCTCTAGGTAAGACTCAGTTCACTGAAGAACGC,0.623
14,CCTTACGCGTCACTGACAGGTTATAGCATTTGGA,0.128
15,TTACCAATGTGAAAGGTCGTTGATGCACGCCTTG,5.96
16,TAGCCTAGGTCATGCGGGCCAGAATAGTGTCGGC,2.53
17,CCTTACGAGTCACGAGGTTATAGCACGACGAGCG,0.515
18,AGAATGAGGTTATACGTAGAACAGGGAAGAAAGT,1.83
19,CCTGCTGGGCCATCAGGTCATTGATATCAACGTT,1.06
20,AGTCAAAGTTCACTAGCTAACGTAAGATTCAGCT,5.49
